From PubChem BioAssay
A selection: hits, their analogues and other compounds. The true share with any hit is near 21%.
Pf growth 96h: Primary qHTS for delayed death inhibitors of the malarial parasite plastid, 96 hour incubation; P. falciparum luciferase reporter growth, 96 h; Potency, µM (series often up to 28.7 µM), for the others: at the top dose activity change, negative = inhibition, hits mostly inhibitors; 6.9% of 320,000 active; AID 504834, 2011; also: potency is read from the fitted curve at half-maximal effect; % is scaled to controls: 0 for no effect and ±100 for the full control effect
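Two parasite generations (96 h, 37 C, 5% CO2) of compound exposure in infected erythrocytes (0.05% parasitemia, 2% hematocrit). Luciferase-reporter P. falciparum; decreased luminescence indicates inhibited growth, aimed at apicoplast-acting delayed death.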
Shiga toxin inh: A qHTS for Small Molecule Inhibitors of Shiga Toxin; 9.2% of 290,000 active; AID 2315, 2010; Vero cells, Shiga toxin protein synthesis inhibition reporter; inhibition, % at 38.7 µM; in the data active = inhibition mostly above about 28%, no sharp cut-off; inactive = mostly below about 43%; also: 0% is about no effect
HCV inhibitor: qHTS Assay for Inhibitors of Hepatitis C Virus (HCV). Huh7.5.1 HCVcc-Cre infection, luciferase reporter, 44 h. Potency, µM (highest dose often 41.8 µM), for inactives: top-dose activity change, negative = inhibition, actives largely listed as inhibitors. 3.4% of 340,000 active. AID 651820, 2012; also: potency is read from the fitted curve at half-maximal effect; % is scaled to controls: 0 for no effect and ±100 for the full control effect
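Luciferase read-out (15 sec integration) after a 15 min room-temperature substrate step quantifies HCVcc-Cre infection. Cells, 1,000 per well, had compound added 4 h post-plating, then virus at ~0.5 moi, and were cultured 44 h.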
CHX counter: Cycloheximide Counterscreen for Small Molecule Inhibitors of Shiga Toxin | max response, % | 12% of 300,000 active | AID 2314, 2010 | cell reporter, cycloheximide protein synthesis inhibition counterscreen; in the data active = max response mostly above about 13%, no sharp cut-off; inactive = mostly below about 14%; also: read at 38.3 µM for the half of the compounds with a filed dose; 0% is about no effect
HCMV antiviral: qHTS Assay for inhibitors of the human cytomegalovirus (HCMV); HFF cells, HCMV-luciferase reporter, 72 h; stronger effect = lower value; activity change, negative = inhibition, % at 57.5 µM; 4.5% of 410,000 active; in the data active = activity change below about -60%; inconclusive = no clear call, values can overlap the other calls; inactive = above about -39%; also: % is scaled to controls: 0 for no effect and ±100 for the full control effect
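Cell-based, HFFs, 1000 cells/well, 16 h 37C; cpds in DMSO + HCMV-luc, MOI 1 PFU/cell; 72 h 37C; OneGlo luminescence after 5 min RT; norm. to buffer vs Salinomycin 10uM.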
Pf growth 48h: Primary qHTS for delayed death inhibitors of the malarial parasite plastid, 48 hour incubation | P. falciparum luciferase growth in erythrocytes, 48 h | Potency, µM (series often up to 28.7 µM), inactives show at the top dose activity change, negative = inhibition, hits mostly inhibitors | 5.9% of 310,000 active; also: potency is read from the fitted curve at half-maximal effect; % is scaled to controls: 0 for no effect and ±100 for the full control effect
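Compounds are pin-transferred into medium, infected erythrocytes (2% hematocrit, 0.1% parasitemia final) are added, and plates sit one parasite generation at 37 C in 5% CO2. Detection reagent is then added and luminescence measured.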
An asterisk follows results filed as active; ? = inconclusive; · = no result given; + = active, no number; ! = repeats disagree; [ ] = dose if it differs, or a comment. Unless noted, calls follow the shape of the dose curve; as a rule, active = well fitted inhibition curve with a large enough effect; inconclusive = small, poorly fitted or top-dose-only effect, or another doubt; inactive = no such curve, though single readings can be large or run the other way.

SMILES	Pf growth 96h	Shiga toxin inh	HCV inhibitor	CHX counter	HCMV antiviral	Pf growth 48h
CCN(C(=O)CN1CCN(S(=O)(=O)c2cc(Cl)ccc2Cl)CC1)c1c(N)n(Cc2ccccc2)c(=O)[nH]c1=O	?	10	33%	-3	12	-14%
COc1ccc(NC(=O)c2ccccc2C)cc1	4%	·	2%	34*	84	205%
Cc1cc(NC(=O)c2ccco2)ccc1NC(=O)Cc1cccs1	6.6µM*	32*	-13%	20*	-22	61%
CC1CCN(C(=O)CN2C(=O)C(C)(C)Oc3ccc(C(=O)NC(C)C)cc32)CC1	25%	-7	4%	1	5	22%
Cc1occc1C(=O)N/N=C/C(Br)=C\c1ccccc1	1.3µM*	50*	?	43*	33	204%
Cc1ccc(CCC(=O)Nc2ccc(N(C)C)cc2)o1	58%	54*	2%	31*	1	34%
O=C1CC(C(F)(F)C(F)(F)C(F)(F)F)=Nc2ccccc2N1	1%	-8	7%	-1	20	-10%
COc1cc(/C=C/c2nc(-c3ccccc3O)n[nH]2)cc(OC)c1OC	?	4	11µM*	19	1	?
CC(=O)N1CCCc2ccc(NC(=O)c3ccc(C(F)(F)F)cc3)cc21	·	·	·	·	-71*	·
CC(/C=C/c1ccco1)=N/NC(=O)c1ccccc1Cl	0%	24	9%	26*	71	21%
O=C1CC2(CCOCC2)Oc2ccc3ccccc3c21	·	·	-3%	·	-2	·
Cc1occc1C(=O)N/N=C/C=C/c1ccccc1	8%	85	-21%	41*	-24	113%
CN(CC(=O)Nc1cccc(F)c1)S(=O)(=O)c1ccc2c(c1)n(C)c(=O)c(=O)n2C	·	·	·	·	25	·
CCc1nnc(SCc2cc(C)ccc2C)c2cc3sc(C)cc3n12	·	·	·	·	19	·
O=C(Nc1ccccc1C(F)(F)F)c1ccc(CN2CCC(Cc3ccccc3)CC2)cc1	10µM*	-13	?	-2	2	13µM*
O=C(CC1CCCCC1)Nc1nc2ccccc2s1	3%	59*	4%	33*	70	81%
O=C(CNS(=O)(=O)c1ccccc1)OCC(=O)c1c[nH]c2ccccc12	4.1µM*	·	9%	·	37	8.3µM*
O=S1(=O)CCN(Cc2ccc(Cl)c(C(F)(F)F)c2)CC1	-5%	-13	2%	-5	0	23%
CCCCN(C(=O)CCN1C(=O)C2CC=CCC2C1=O)c1c(N)n(CCCC)c(=O)[nH]c1=O (stereo not drawn)	·	·	7%	·	-13	·
COc1ccc(-c2cn3c(C)c(C(=O)N4CCN(c5ccc(F)cc5)CC4)sc3n2)cc1	47%	-8	-7%	-4	36	·
CCNC(=O)NC(=O)C(C)SCc1ccccc1C (stereo not drawn)	6.6µM*	-11	4%	-2	-28	12%
COc1ccc(C)cc1NC(=S)NNC(=O)c1c(Br)cnn1C	26%	8	-2%	5	-8	0%
CCOC(=O)CSc1nc2sc3c(c2c(=O)n1-c1ccccc1)CCN(C(C)C)C3	0.83µM*	-12	-20%	-8	?	0%[0.00184 µM]
C(=N\Nc1ccc2ccccc2n1)/c1ccc2c(c1)OCCO2	178%	-4	3%	-2	-90*	4%
COc1ccc(NC(=O)c2ccc(OC(F)F)cc2)cc1Cl	230%	+	?	47*	36	202%
COc1ccc(CCNCc2ccc(F)cc2)cc1OC	·	-8	8%	-4	5	9%
COc1ccc(-c2cn3nc(N4CCCC(C(=O)NCc5ccccc5C)C4)sc3n2)cc1 (stereo not drawn)	·	·	·	·	0	·
CCc1nnc(NC(=O)c2ccc(-c3ccc(Cl)cc3)o2)s1	·	43	10%	2	10	36%
